Here are results for five molecules from PubChem BioAssay (EPA / NIEHS).

Inconclusive results are not listed. Calls of active or inactive are those of the source. How the source made its calls, unless noted: active means hit-call score of the fitted dose curve at least 0.9, where 1 is the maximum; inactive means score below 0.9.

Experiment [1] can be described thus: TOX21_TR_RXR_BLA_Antagonist_Followup_viability: Viability Assessment in the Tox21 Thyroid Hormone Receptor beta Retinoid X Receptor alpha (RXRa) Antagonism Beta-lactamase (BLA) Follow-Up Assay (AID 2283979; active means hit-call score of the fitted dose curve at least 0.9, where 1 is the maximum). The gist of the method: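 RXRa-bla HEK293T cells (2,500/well, phenol red-free DMEM, 2% charcoal-stripped FBS) were attached 5 h, then exposed to compounds at 11 concentrations in triplicate for 16 h at 37C. Viability measured by CellTiter-Glo ATP luminescence, bidirectional fitting versus DMSO.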

The target in experiment [2] is Thyroid hormone receptor alpha (Rattus norvegicus) + Thyroid hormone receptor beta (Rattus norvegicus) (UniProt P18113+P63059). In words: TOX21_TR_LUC_GH3_Antagonist_Followup: Tox21 GH3 Thyroid Hormone Receptor Antagonism Luciferase Follow-Up Assay (AID 2283942; active means hit-call score of the fitted dose curve at least 0.9, where 1 is the maximum). The gist of the method:
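Antagonist mode: GH3 cells seeded 1,500/well, compounds at 15 concentrations (92 uM to 5nM final) plus T3 at 1.0 nM final, 24 h at 37C. Luciferase read with ONE-Glo after 30 min at room temperature.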

Experiment [3] is described as follows: TOX21_TRB_BLA_Antagonist_Followup_viability: Viability Assessment in the Tox21 Thyroid Hormone Receptor beta Antagonism Beta-lactamase (BLA) Follow-Up Assay (AID 2283961; active means hit-call score of the fitted dose curve at least 0.9, where 1 is the maximum). The gist of the method: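 HEK293T cells stably expressing GAL4-DBD/human TRβ-LBD with UAS-bla reporter, 3,000 cells/well in phenol red-free DMEM, 2% charcoal-stripped FBS. Compounds at 11 concentrations in triplicate, 18 h at 37C/5% CO2; viability by CellTiter-Glo luminescence after 30 min at room temperature.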

For experiment [4], the target named is Retinoic acid receptor RXR-alpha (Homo sapiens) (UniProt P19793). Kind of experiment: TOX21_TR_RXR_BLA_Antagonist_Followup_ratio: Tox21 Thyroid Hormone Receptor beta Retinoid X Receptor alpha (RXRa) Antagonism Beta-lactamase (BLA) Follow-Up Assay, Ratio (AID 2283972; active means hit-call score of the fitted dose curve at least 0.9, where 1 is the maximum). The gist of the method:
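RXRa-UAS-bla HEK293T cells in phenol red-free DMEM with 2% charcoal-stripped FBS; compounds at 11 concentrations in triplicate, 16 h at 37C. LiveBLAzer FRET-B/CCF4-AM substrate 2 h at room temperature; read as 460:530 nm ratio versus DMSO.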

For another experiment, the target named is THRA (gene 7067) (UniProt P10827). Kind of experiment: TOX21_TRA_COA_Agonist_Followup_ratio: Tox21 Thyroid Hormone Receptor alpha Agonism through Coactivator Recruitment Follow-Up Assay, Ratio (AID 2283948). The gist of the method: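 Read-out is the 520/495 nm emission ratio (ex 340 nm), scaled between DMSO-only wells as 0% and T3 wells as 100%. It reflects fluorescein-SRC-2 peptide recruitment to GST-TRα LBD detected via terbium anti-GST antibody.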

For experiment [5], the target named is THRB (gene 7068) (UniProt P10828). Kind of experiment: TOX21_TRB_BLA_Agonist_Followup_ratio: Tox21 Thyroid Hormone Receptor beta Agonism Beta-lactamase (BLA) Follow-Up Assay, Ratio (AID 2283954; active means hit-call score of the fitted dose curve at least 0.9, where 1 is the maximum). The gist of the method: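 Human TRβ LBD–GAL4 DBD fusion in GeneBLAzer UAS-bla HEK293T cells; 11 concentrations in triplicate, 18 h at 37°C/5% CO2, T3 as agonist control. CCF4-AM substrate 2 h at room temperature; 460:530 nm ratio fitted for gain of signal versus DMSO.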

Experiment [6] has the same target. Kind of experiment: TOX21_TRB_COA_Agonist_Followup_ratio: Tox21 Thyroid Hormone Receptor beta Agonism through Coactivator Recruitment Follow-Up Assay, Ratio (AID 2283963). The essentials:
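Signal is the 520/495 nm emission ratio (excitation 340 nm), scaled between DMSO-only wells as 0% and T3 wells as 100%. It reflects fluorescein-labeled SRC-2 peptide recruitment to GST-TRβ ligand-binding domain detected via terbium anti-GST antibody.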

The target of experiment [7] is Retinoic acid receptor RXR-alpha (Homo sapiens) (UniProt P19793). In words: TOX21_TR_RXR_BLA_Agonist_Followup_ratio: Tox21 Thyroid Hormone Receptor beta Retinoid X Receptor alpha (RXRa) Agonism Beta-lactamase (BLA) Follow-Up Assay, Ratio (AID 2283968; active means hit-call score of the fitted dose curve at least 0.9, where 1 is the maximum). The gist of the method:
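This follow-up tests whether responses seen in the TR GH3 luciferase agonist screen are specific, using a GAL4-driven beta-lactamase reporter for RXRa in HEK293T cells. Compound exposure lasts 16 h; signal is the cleaved/uncleaved substrate ratio.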

The nature of experiment [8]: TOX21_TR_RXR_BLA_Agonist_Followup_viability: Viability Assessment in the Tox21 Thyroid Hormone Receptor beta Retinoid X Receptor alpha (RXRa) Agonism Beta-lactamase (BLA) Follow-Up Assay (AID 2283970; active means hit-call score of the fitted dose curve at least 0.9, where 1 is the maximum). The essentials: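 In qHTS format, RXRa-bla HEK293T cells (2,500/well) received compound for 16h. ATP content was then measured with CellTiter-Glo, and responses were fitted bidirectionally relative to DMSO controls.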

Experiment [9] is described as follows: CCTE_Harrill_HTTr_Viability_DMEM_6hr: (Pilot) CCTE's 6-hour Cell Viability Assessment for the High-Throughput Transcriptomics (HTTr) Platform, in MCF-7 cells cultured in DMEM + 10% fetal bovine serum, Harrill Lab (AID 2283973). The gist of the method: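 MCF-7 cells in DMEM + 10% FBS, eight-point dilution series, 6 h exposure. Membrane integrity by propidium iodide exclusion with high-content imaging; bidirectional fit versus DMSO.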

Experiment [10] in a line: CCTE_Harrill_HTTr_Viability_DMEM_12hr: (Pilot) CCTE's 12-hour Cell Viability Assessment for the High-Throughput Transcriptomics (HTTr) Platform, in MCF-7 cells cultured in DMEM + 10% fetal bovine serum, Harrill Lab (AID 2283974). The gist of the method: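 MCF-7 cells in DMEM + 10% FBS exposed 12 h to an eight-point dilution series; membrane integrity scored by propidium iodide exclusion with high-content imaging, bidirectional fitting versus DMSO.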

Experiment [11] in a line: CCTE_Harrill_HTTr_Viability_DMEM_24hr: (Pilot) CCTE's 24-hour Cell Viability Assessment for the High-Throughput Transcriptomics (HTTr) Platform, in MCF-7 cells cultured in DMEM + 10% fetal bovine serum, Harrill Lab (AID 2283975). The gist of the method:
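MCF-7 cells in DMEM with 10% FBS exposed for 24 hours to an eight-point dilution series. Membrane integrity by propidium iodide exclusion with high content imaging; bidirectional fit against DMSO.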

A short description of experiment [12]: CCTE_Harrill_HTTr_Viability_PRF_DMEM_6hr: (Pilot) CCTE's 6-hour Cell Viability Assessment for the High-Throughput Transcriptomics (HTTr) Platform, in MCF-7 cells cultured phenol red-free DMEM + 10% charcoal-stripped fetal bovine serum, Harrill Lab (AID 2283976). The gist of the method: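 MCF-7 cells in phenol red-free DMEM with 10% charcoal-stripped FBS exposed 6 hours to an eight-point dilution series. Propidium iodide exclusion imaged; curves fitted bidirectionally against DMSO.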

The nature of experiment [13]: CCTE_Harrill_HTTr_Viability_PRF_DMEM_12hr: (Pilot) CCTE's 12-hour Cell Viability Assessment for the High-Throughput Transcriptomics (HTTr) Platform, in MCF-7 cells cultured in phenol red-free DMEM + 10% charcoal-stripped fetal bovine serum, Harrill Lab (AID 2283977). The gist of the method: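 MCF-7 cells in phenol red-free DMEM with 10% charcoal-stripped FBS exposed 12 hours to an eight-point dilution series. Viability assessed by high-content imaging of propidium iodide exclusion; bidirectional fit versus DMSO.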

The nature of experiment [14]: CCTE_Harrill_HTTr_Viability_PRF_DMEM_24hr: (Pilot) CCTE's 24-hour Cell Viability Assessment for the High-Throughput Transcriptomics (HTTr) Platform, in MCF-7 cells cultured in phenol red-free DMEM + 10% charcoal-stripped fetal bovine serum, Harrill Lab (AID 2283980). The gist of the method: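 MCF-7 cells in phenol red-free DMEM with 10% charcoal-stripped FBS, eight-point dilution series, 24 h exposure. Membrane integrity by propidium iodide exclusion with high content imaging; bidirectional fit vs DMSO.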

Experiment [15] in a line: CCTE_Harrill_HTTr_Apoptosis_DMEM_6hr: (Pilot) CCTE's 6-hour Apoptosis Assessment for the High-Throughput Transcriptomics (HTTr) Platform, in MCF-7 cells cultured in DMEM + 10% fetal bovine serum, Harrill Lab (AID 2283981). The essentials:
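Caspase-3/7 activation read by high content imaging with CellEvent Caspase 3/7 Green in MCF-7 cells (DMEM + 10% FBS), 6 h after dosing; eight-point dilution series. Bidirectional fitting relative to DMSO baseline.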

The nature of experiment [16]: CCTE_Harrill_HTTr_Apoptosis_DMEM_12hr: (Pilot) CCTE's 12-hour Apoptosis Assessment for the High-Throughput Transcriptomics (HTTr) Platform, in MCF-7 cells cultured in DMEM + 10% fetal bovine serum, Harrill Lab (AID 2283982). The essentials: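 MCF-7 cells in DMEM + 10% FBS, exposed 12 h to an eight-point dilution series; caspase-3/7 activation imaged with CellEvent Green. Bidirectional fit versus DMSO.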

Experiment [17] is described as follows: CCTE_Harrill_HTTr_Apoptosis_DMEM_24hr: (Pilot) CCTE's 24-hour Apoptosis Assessment for the High-Throughput Transcriptomics (HTTr) Platform, in MCF-7 cells cultured in DMEM + 10% fetal bovine serum, Harrill Lab (AID 2283983). The gist of the method: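 MCF-7 cells in DMEM + 10% FBS, eight-point dilution series, 24 h exposure. Caspase-3/7 activation imaged by high-content imaging with CellEvent Caspase 3/7 Green. Bidirectional curve fitting against DMSO baseline.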

A short description of experiment [18]: CCTE_Harrill_HTTr_Apoptosis_PRF_DMEM_6hr: (Pilot) CCTE's 6-hour Apoptosis Assessment for the High-Throughput Transcriptomics (HTTr) Platform, in MCF-7 cells cultured phenol red-free DMEM + 10% charcoal-stripped fetal bovine serum, Harrill Lab (AID 2283984). The gist of the method:
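MCF-7 cells in phenol red-free DMEM + 10% charcoal-stripped FBS, eight-point dilution series, 6 h exposure. Caspase-3/7 activation imaged by high-content imaging with CellEvent Caspase 3/7 Green; bidirectional fit versus DMSO baseline.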

The nature of experiment [19]: CCTE_Harrill_HTTr_Apoptosis_PRF_DMEM_24hr: (Pilot) CCTE's 24-hour Apoptosis Assessment for the High-Throughput Transcriptomics (HTTr) Platform, in MCF-7 cells cultured in phenol red-free DMEM + 10% charcoal-stripped fetal bovine serum, Harrill Lab (AID 2283986). The essentials: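 MCF-7 cells in phenol red-free DMEM with 10% charcoal-stripped FBS, exposed 24 h across an eight-point dilution series. Caspase-3/7 activation imaged with CellEvent Green by high content imaging; bidirectional fitting against DMSO.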

Sequence of THRB (gene 7068) (P10828 whole entry, looked up, the tested form may be a part): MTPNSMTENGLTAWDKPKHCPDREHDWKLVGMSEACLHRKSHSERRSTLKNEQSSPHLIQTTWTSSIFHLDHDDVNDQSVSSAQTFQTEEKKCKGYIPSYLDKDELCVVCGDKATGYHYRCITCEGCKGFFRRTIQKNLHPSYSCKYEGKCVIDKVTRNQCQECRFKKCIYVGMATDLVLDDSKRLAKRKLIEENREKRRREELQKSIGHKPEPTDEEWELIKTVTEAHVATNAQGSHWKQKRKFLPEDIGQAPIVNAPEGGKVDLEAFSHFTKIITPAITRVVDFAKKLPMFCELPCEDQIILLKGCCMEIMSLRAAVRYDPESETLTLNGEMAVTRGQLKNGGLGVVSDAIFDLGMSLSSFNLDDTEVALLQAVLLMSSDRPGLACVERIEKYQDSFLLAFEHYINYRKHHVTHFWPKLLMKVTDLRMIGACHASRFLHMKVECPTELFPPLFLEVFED
Sequence of Retinoic acid receptor RXR-alpha (Homo sapiens) (P19793 whole entry, looked up, the tested form may be a part): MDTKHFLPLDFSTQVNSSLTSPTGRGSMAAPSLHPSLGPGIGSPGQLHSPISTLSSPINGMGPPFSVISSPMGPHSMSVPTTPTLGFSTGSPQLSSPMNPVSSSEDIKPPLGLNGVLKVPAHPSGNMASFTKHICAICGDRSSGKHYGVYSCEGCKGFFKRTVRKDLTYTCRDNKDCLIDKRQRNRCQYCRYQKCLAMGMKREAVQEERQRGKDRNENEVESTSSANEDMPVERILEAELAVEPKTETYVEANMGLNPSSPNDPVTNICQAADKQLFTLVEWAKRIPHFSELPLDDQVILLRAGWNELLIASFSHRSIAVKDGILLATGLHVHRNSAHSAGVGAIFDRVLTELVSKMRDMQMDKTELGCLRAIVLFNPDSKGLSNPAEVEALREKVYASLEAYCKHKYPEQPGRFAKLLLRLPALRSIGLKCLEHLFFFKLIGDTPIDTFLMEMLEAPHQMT
Sequence of THRA (gene 7067) (P10827 whole entry, looked up, the tested form may be a part): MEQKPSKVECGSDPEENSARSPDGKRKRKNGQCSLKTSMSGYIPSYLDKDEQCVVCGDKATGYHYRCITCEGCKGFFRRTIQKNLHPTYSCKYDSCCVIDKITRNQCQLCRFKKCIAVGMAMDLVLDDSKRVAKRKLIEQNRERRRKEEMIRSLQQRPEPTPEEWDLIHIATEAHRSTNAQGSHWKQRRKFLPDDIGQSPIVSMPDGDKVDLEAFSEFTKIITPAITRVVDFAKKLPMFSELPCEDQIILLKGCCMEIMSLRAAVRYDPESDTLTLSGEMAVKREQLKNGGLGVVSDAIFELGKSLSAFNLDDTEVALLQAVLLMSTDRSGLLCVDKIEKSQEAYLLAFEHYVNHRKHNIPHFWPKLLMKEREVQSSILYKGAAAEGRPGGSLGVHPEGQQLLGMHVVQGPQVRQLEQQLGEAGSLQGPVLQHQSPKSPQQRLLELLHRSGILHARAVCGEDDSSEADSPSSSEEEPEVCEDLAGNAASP

As to `O=c1[nH]cc(F)c(=O)[nH]1`, in experiment [1], the outcome was inactive.
On to `Nc1nc(N)c2nc(CNc3ccc(C(=O)N[C@@H](CCC(=O)O)C(=O)O)cc3)cnc2n1`, for which the result in experiment [2], in experiment [3], in [4] and in experiment [1] was inactive.
Regarding `CCCCCCCCCCC`, the result (with THRA (gene 7067); in the experiment with THRB (gene 7068) [5]; in the experiment with THRB (gene 7068) [6]; in experiment [7]; in experiment [8]) was inactive.
With `Cc1cc(NC(=O)C(=O)O)cc(C)c1Oc1ccc(O)c2c1CCC2`, the AC50 is 3.53 nM (active) in the experiment with THRA (gene 7067), 84.8 nM (active) in the experiment with THRB (gene 7068) [5], 2.27 nM (active) with THRB (gene 7068) [6] and 21600 nM (active) in experiment [7].
For the molecule `CCOC(=O)C(C)(C)Oc1ccc(Cl)cc1`, the outcome in experiment [9], in experiment [10], in experiment [11], in experiment [12], in [13] and in experiment [14] was inactive. For the same molecule, the result in [15], in [16], in experiment [17], in [18] and in experiment [19] was inactive.
